# Measured values published in the supplement of paper PMC8975748.
# Where a name gives a salt, the structure may show the parent alone. ± gives the standard deviation of the averaged measurements.
# Tests used:
# [1] = tested on: Saccharomyces cerevisiae BY4741 SeMeCo community; experiment: mean cell size (pixel area) (pixels); higher = larger cells; details: 10 µM; 24 h; SM minimal medium
# Outline: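 Drug was acoustically predosed into 384-well plates to a final 10 µM in SM medium, and each well received 70 µl of Saccharomyces cerevisiae BY4741 diluted to OD600 = 0.3 from an overnight preculture at OD600 = 1.0. This four-plasmid fluorescent community carries one fluorescent marker per plasmid, and each plasmid complements one auxotrophy. After 24 h, the cells were fixed with paraformaldehyde and imaged by automated confocal microscopy, and Harmony analysis yielded mean cell pixel area per well. Each value is averaged over 3 replicates. Same SeMeCo high-content imaging drug screen: Selleck FDA-approved drugs at 10 µM, 24 h in SM medium, 384-well plates, 3 replicates.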
# [2] = tested on: Saccharomyces cerevisiae BY4741 SeMeCo community; experiment: z-score of subpopulation abundance vs DMSO median, subpopulation auxotrophic for M; higher = larger share of this subpopulation than in DMSO controls; details: 10 µM; 24 h; SM minimal medium; subpopulation (auxotrophy): M
# Outline: (§1)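 Automated confocal microscopy of paraformaldehyde-fixed cells was used to follow a Saccharomyces cerevisiae BY4741 community carrying four plasmids, each restoring one auxotrophy and encoding a distinct fluorescent protein. The community was pre-grown overnight to OD600 1.0, diluted to 0.3, and added at 70 µl to 384-well plates acoustically predosed with library drugs (10 µM final) for 24 h of growth in minimal SM medium. Single-auxotroph fluorescent strains set thresholds and autofluorescence correction, and each subpopulation's abundance was scored as a z-score against the vehicle-well median.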
# [3] = tested on: Saccharomyces cerevisiae BY4741 SeMeCo community; experiment: z-score of subpopulation abundance vs DMSO median, subpopulation auxotrophic for H; higher = larger share of this subpopulation than in DMSO controls; details: 10 µM; 24 h; SM minimal medium; subpopulation (auxotrophy): H
# Outline: as §1
# [4] = tested on: Saccharomyces cerevisiae BY4741 SeMeCo community; experiment: z-score of subpopulation abundance vs DMSO median, subpopulation auxotrophic for LU; higher = larger share of this subpopulation than in DMSO controls; details: 10 µM; 24 h; SM minimal medium; subpopulation (auxotrophy): LU
# Outline: as §1
# [5] = tested on: Saccharomyces cerevisiae BY4741 SeMeCo community; experiment: z-score of subpopulation abundance vs DMSO median, subpopulation auxotrophic for LM; higher = larger share of this subpopulation than in DMSO controls; details: 10 µM; 24 h; SM minimal medium; subpopulation (auxotrophy): LM
# Outline: as §1
# [6] = tested on: Saccharomyces cerevisiae BY4741 SeMeCo community; experiment: z-score of subpopulation abundance vs DMSO median, subpopulation auxotrophic for UM; higher = larger share of this subpopulation than in DMSO controls; details: 10 µM; 24 h; SM minimal medium; subpopulation (auxotrophy): UM
# Outline: as §1
# [7] = tested on: Saccharomyces cerevisiae BY4741 SeMeCo community; experiment: z-score of subpopulation abundance vs DMSO median, subpopulation auxotrophic for HL; higher = larger share of this subpopulation than in DMSO controls; details: 10 µM; 24 h; SM minimal medium; subpopulation (auxotrophy): HL
# Outline: as §1
# [8] = tested on: Saccharomyces cerevisiae BY4741 SeMeCo community; experiment: z-score of subpopulation abundance vs DMSO median, subpopulation auxotrophic for HLU; higher = larger share of this subpopulation than in DMSO controls; details: 10 µM; 24 h; SM minimal medium; subpopulation (auxotrophy): HLU
# Outline: as §1
# [9] = tested on: Saccharomyces cerevisiae BY4741 SeMeCo community; experiment: z-score of subpopulation abundance vs DMSO median, subpopulation auxotrophic for HLM; higher = larger share of this subpopulation than in DMSO controls; details: 10 µM; 24 h; SM minimal medium; subpopulation (auxotrophy): HLM
# Outline: as §1
# [10] = tested on: Saccharomyces cerevisiae BY4741 SeMeCo community; experiment: z-score of subpopulation abundance vs DMSO median, subpopulation auxotrophic for HUM; higher = larger share of this subpopulation than in DMSO controls; details: 10 µM; 24 h; SM minimal medium; subpopulation (auxotrophy): HUM
# Outline: as §1
# [11] = tested on: Saccharomyces cerevisiae BY4741 SeMeCo community; experiment: z-score of subpopulation abundance vs DMSO median, subpopulation auxotrophic for LUM; higher = larger share of this subpopulation than in DMSO controls; details: 10 µM; 24 h; SM minimal medium; subpopulation (auxotrophy): LUM
# Outline: as §1
# [12] = tested on: Saccharomyces cerevisiae BY4741 SeMeCo community; experiment: z-score of subpopulation abundance vs DMSO median, subpopulation auxotrophic for HLUM; higher = larger share of this subpopulation than in DMSO controls; details: 10 µM; 24 h; SM minimal medium; subpopulation (auxotrophy): HLUM
# Outline: as §1
# [13] = tested on: Saccharomyces cerevisiae BY4741 SeMeCo community; experiment: z-score of prototroph abundance vs DMSO median; higher = larger share of this subpopulation than in DMSO controls; details: 10 µM; 24 h; SM minimal medium; subpopulation (auxotrophy): Prototroph
# Outline: as §1
# [14] = tested on: Saccharomyces cerevisiae BY4741 SeMeCo community; experiment: z-score of subpopulation abundance vs DMSO median, subpopulation auxotrophic for U; higher = larger share of this subpopulation than in DMSO controls; details: 10 µM; 24 h; SM minimal medium; subpopulation (auxotrophy): U
# Outline: as §1
# [15] = tested on: Saccharomyces cerevisiae BY4741 SeMeCo community; experiment: z-score of subpopulation abundance vs DMSO median, subpopulation auxotrophic for HM; higher = larger share of this subpopulation than in DMSO controls; details: 10 µM; 24 h; SM minimal medium; subpopulation (auxotrophy): HM
# Outline: as §1
# [16] = tested on: Saccharomyces cerevisiae BY4741 SeMeCo community; experiment: z-score of subpopulation abundance vs DMSO median, subpopulation auxotrophic for HU; higher = larger share of this subpopulation than in DMSO controls; details: 10 µM; 24 h; SM minimal medium; subpopulation (auxotrophy): HU
# Outline: as §1
# [17] = tested on: Saccharomyces cerevisiae BY4741 SeMeCo community; experiment: z-score of subpopulation abundance vs DMSO median, subpopulation auxotrophic for L; higher = larger share of this subpopulation than in DMSO controls; details: 10 µM; 24 h; SM minimal medium; subpopulation (auxotrophy): L
# Outline: as §1
Compound,mean cell size [1],z-score of subpopulation abundance [2],z-score of subpopulation abundance [3],z-score of subpopulation abundance [4],z-score of subpopulation abundance [5],z-score of subpopulation abundance [6],z-score of subpopulation abundance [7],z-score of subpopulation abundance [8],z-score of subpopulation abundance [9],z-score of subpopulation abundance [10],z-score of subpopulation abundance [11],z-score of subpopulation abundance [12],z-score of prototroph abundance [13],z-score of subpopulation abundance [14],z-score of subpopulation abundance [15],z-score of subpopulation abundance [16],z-score of subpopulation abundance [17]
CC[C@H]1OC(=O)[C@H](C)[C@@H](O[C@H]2C[C@@](C)(OC)[C@@H](O)[C@H](C)O2)[C@H](C)[C@@H](O[C@@H]2O[C@H](C)C[C@H](N(C)C)[C@H]2O)[C@](C)(O)C[C@@H](C)CN(C)[C@H](C)[C@@H](O)[C@]1(C)O [Azithromycin Dihydrate],12.5 ± 0.38,0.58,0.7,-0.14,-0.45,0.16,0.05,-0.73,0.07,0.97,-0.75,-0.18,,,,,
Nc1c(Br)cc(Br)cc1CN[C@H]1CC[C@H](O)CC1 [Ambroxol HCl],12.1 ± 0.17,-0.93,-0.09,-0.9,-0.43,-0.8,-0.86,-0.39,-0.5,-0.94,-1.08,-0.43,1.21,-0.79,-1.17,-1.1,
CC[N+](CC)(CC)CC [Tetraethylammonium bromide],12.27 ± 0.094,0.89,-0.73,1.18,0.41,0.12,-0.73,0.38,-0.06,,0.28,1.04,-0.64,1.19,0.22,-0.09,
O=C1CC2(CCCC2)CC(=O)N1CCCCN1CCN(c2ncccn2)CC1 [Buspirone HCl],12.4 ± 0.25,-1.82,-0.72,1.78,-0.34,-1.32,0,-0.25,-0.1,-0.84,-0.12,0.74,0.7,0.5,-0.83,-0.07,
CCN(CC)C(=O)N1CCN(C)CC1 [Diethylcarbamazine citrate],12.6 ± 0.14,-0.11,-0.57,0.3,,0.18,-1.04,-0.06,0.15,0.13,-0.5,-0.66,0.16,0.67,-0.19,-0.43,
Cc1cccc(C)c1NC(=O)C1CCCCN1C (centres undefined) [Mepivacaine HCl],12.5 ± 0.31,-0.34,-0.77,0.44,-0.76,2.17,-0.96,0.11,0.13,0.36,0.38,0.2,-0.33,,-0.57,0.57,
CO[C@H]1C[C@@H]2CC[C@@H](C)[C@@](O)(O2)C(=O)C(=O)N2CCCC[C@H]2C(=O)O[C@H]([C@H](C)C[C@@H]2CC[C@@H](OCCO)[C@H](OC)C2)CC(=O)[C@H](C)/C=C(\C)[C@@H](O)[C@@H](OC)C(=O)[C@H](C)C[C@H](C)/C=C/C=C/C=C/1C [Everolimus (RAD001)],14.17 ± 0.11,-1.38,15.9,2.59,4.3,12.8,12.2,22.9,19,32.4,12.4,,,2.5,22.4,27.1,
CC(C)c1nc(N(C)S(C)(=O)=O)nc(-c2ccc(F)cc2)c1/C=C/[C@@H](O)C[C@@H](O)CC(=O)O [Rosuvastatin],11.22 ± 0.092,-1.77,4.84,1.31,,1,5.32,1.68,3.7,2.38,1.84,2.76,-2.69,-1.39,2.17,1.77,
CN(C)c1ccc(O)c2c1C[C@H]1C[C@H]3[C@H](N(C)C)C(=O)C(C(N)=O)=C(O)[C@@]3(O)C(=O)C1=C2O [Minocycline HCl],,0.32,-0.15,0.63,,0.25,0.73,0.06,0.31,-0.12,0.3,0.19,-0.28,0.78,-0.22,-0.3,
Cc1ncc([N+](=O)[O-])n1C [Dimetridazole],12.5 ± 0.19,-0.26,0.05,-0.31,,-0.37,-0.32,-0.59,0.46,0.28,-1.1,0.31,0.38,-0.07,-0.42,0.17,
OC(c1cc(C(F)(F)F)nc2c(C(F)(F)F)cccc12)C1CCCCN1 (centres undefined) [Mefloquine HCl],12.3 ± 0.37,-0.32,-0.01,1.02,0.3,0.92,0.36,0.29,0,0.3,,,-0.39,0.95,0.44,-0.36,
C[C@H]1COc2c(N3CCN(C)CC3)c(F)cc3c(=O)c(C(=O)O)cn1c23 [Levofloxacin hydrate],12.5 ± 0.29,0.54,0.26,1.73,1.34,0.61,0.74,0.84,0.07,,1.66,,-1.38,0.27,0.64,0.77,
C[C@H]1COc2c(N3CCN(C)CC3)c(F)cc3c(=O)c(C(=O)O)cn1c23 [Levofloxacin],12.4 ± 0.19,0,-0.42,-0.77,,-0.89,-0.59,-0.56,,-0.88,-1.11,-0.96,1.06,-0.46,-0.49,,
CC(C)[C@H](N)C(=O)OCC(CO)OCn1cnc2c(=O)[nH]c(N)nc21 (some centres undefined) [Valganciclovir HCl],12.7 ± 0.14,-0.49,0.09,,-0.45,-0.83,-0.43,-0.52,0.99,-0.56,0.07,-0.35,0.56,-0.54,-0.64,-0.15,0.28
CCN1CCCC1CNC(=O)c1cc(S(N)(=O)=O)ccc1OC (centres undefined) [Sulpiride],12.54 ± 0.037,0.12,-0.37,,-0.86,-0.33,,-1.3,0.14,-0.68,0.04,0.02,0.51,-0.56,-0.46,-0.14,0.31
